Assay [1] has as its target Cellular tumor antigen p53 (Homo sapiens) (UniProt P04637). Put plainly: TOX21_p53_BLA_p4_ratio: Tox21 HCT-116 p53 Agonism Beta-lactamase Assay, Ratio, Phase 4 (AID 2283601). A digest of the protocol: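 HCT-116 p53 beta-lactamase reporter cells (4000/well) preincubated 5 h, then compound (217-fold dilution of DMSO stock) for 16 h at 37C. CCF4-AM substrate added 2 h at room temperature; 460/530 nm emission ratio fitted upward versus DMSO.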

Assay [2] can be described thus: ACEA_ER_AUC_viability: ACEA Biosciences xCELLigence Real-Time Cell Analysis on Estrogen Receptor Agonism for Viability (AID 2283782).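 Note: continuous compound exposure with impedance area under curve over 80 h; hit means loss of impedance signal meaning reduced cell growth or viability.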 A digest of the protocol: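 T47D cells preconditioned in phenol red-free RPMI with charcoal-stripped FBS, then dosed with 8-point 1:4 series from 100 uM (up to 0.5% DMSO). Impedance monitored up to ~80 h; area-under-curve loss versus DMSO taken as viability.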

Assay [3] deals with Thyroperoxidase (TPO), gene 54314. Put plainly: CCTE_Simmons_AUR_rTPO: CCTE's Amplex UltraRed Assay for Thyroperoxidase (TPO) Inhibition, Simmons Lab (AID 2283662).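 For AC50: potency for loss of signal meaning inhibition of peroxidase activity.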 Put shortly: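 Rat thyroid microsomes (5 ug protein) with 25 uM Amplex UltraRed and 300 uM H2O2 in 200 mM phosphate buffer, 30 min at 37C in dark; fluorescence 544/590 nm. Eight concentrations, 5 nM–87.5 uM final, 0.5% DMSO, triplicate biological replicates.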

Assay [4] can be described thus: CCTE_Simmons_CellTiterGLO_HEK293T: Viability Assessment in CCTE's Assays for Thyroperoxidase (TPO) Inhibition, Simmons Lab (AID 2283665).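 For AC50: cells exposed to compound for 24 h before readout; actives reduce ATP signal below DMSO vehicle meaning cytotoxicity.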 Put shortly:
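HEK293T cells in DMEM with 1% FBS, dosed 24 h at 37C with 8 concentrations, 5 nM–87.5 uM final, 0.5% DMSO. ATP measured by CellTiter Glo luminescence; loss of signal vs DMSO, three biological replicates.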
A general note: In ATP-based viability assays light output follows the ATP content of the culture.

Assay [5] in a line: CEETOX_H295R_MTT_cell_viability: Viability Assessment in the CeeTox HT-H295R MTT Assay (AID 2283718; active = hit-call score of the fitted dose curve at least 0.9, where 1 is the maximum; inactive = score below 0.9). A digest of the protocol:
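Human H295R adrenal cells, prestimulated 48 h with 10 uM forskolin, were exposed 48 h to chemicals in 0.1% DMSO. Viability was measured in the same wells by MTT (0.5 mg/ml, 4 h, 37 C), absorbance 570/650 nm, as percent of controls.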

The target in assay [6] is Luciferin 4-monooxygenase (Photinus pyralis) (UniProt P08659). Put plainly: CCTE_Simmons_QuantiLum_inhib_2: CCTE's Firefly Luciferase Inhibition Assay, Simmons Lab (AID 2283767).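 For AC50: potency for inhibitors that lower luciferase luminescence relative to DMSO.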 A digest of the protocol: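 Cell-free recombinant firefly luciferase (5 ng/well) in 200mM potassium phosphate with 1 mg/ml BSA, 30 min at 37C with 8 concentrations from 5 nM to 87.5 uM [final], 0.5% DMSO. Luminescence read after D-luciferin (150uM)/dATP (147uM) reagent injection, pH 7.8; triplicates.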
Chain of Luciferin 4-monooxygenase (Photinus pyralis) (P08659 whole entry, looked up): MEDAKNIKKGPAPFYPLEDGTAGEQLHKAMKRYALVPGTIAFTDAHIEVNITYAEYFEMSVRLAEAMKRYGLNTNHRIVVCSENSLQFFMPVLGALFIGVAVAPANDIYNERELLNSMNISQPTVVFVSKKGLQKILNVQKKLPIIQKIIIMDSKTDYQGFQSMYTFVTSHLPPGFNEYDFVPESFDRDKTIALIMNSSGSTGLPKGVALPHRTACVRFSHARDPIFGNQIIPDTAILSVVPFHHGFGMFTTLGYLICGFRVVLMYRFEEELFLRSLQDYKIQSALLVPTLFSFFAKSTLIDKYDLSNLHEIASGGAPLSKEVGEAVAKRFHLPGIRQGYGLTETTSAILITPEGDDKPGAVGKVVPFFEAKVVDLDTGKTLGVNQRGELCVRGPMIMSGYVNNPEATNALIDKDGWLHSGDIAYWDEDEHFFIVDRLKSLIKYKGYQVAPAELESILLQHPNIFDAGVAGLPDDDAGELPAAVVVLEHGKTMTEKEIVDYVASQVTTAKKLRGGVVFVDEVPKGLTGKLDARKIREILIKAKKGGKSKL

Assay [7] can be described thus: ACEA_AR_agonist_AUC_viability: ACEA Biosciences xCELLigence Real-Time Cell Analysis on Androgen Receptor Agonism for Viability (AID 2283775).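 For AC50: viability read 80 hours after compound addition.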 A digest of the protocol:
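Real-time impedance tracking of 22Rv1 growth, readings every 5 min for 5 h then hourly; area-under-curve viability endpoint at 80 hours, relative to DMSO. Compounds at eight concentrations, 1:4 steps, top 100 uM, n = 2.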

A further assay has as its target AR (gene 367) (UniProt P10275). Put plainly: ACEA_AR_agonist_80hr: ACEA Biosciences xCELLigence Real-Time Cell Analysis on Androgen Receptor Agonism for Proliferation (AID 2283783).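 Note: hits increase impedance growth signal above DMSO baseline.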 A digest of the protocol:
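Proliferation of 22Rv1 prostate cancer cells tracked by electrical impedance, endpoint taken at 80 hours after dosing. Eight-point 1:4 dilutions from 100 uM maximum final, duplicate; testosterone and MG132 as positive controls, assay media as negative.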

By AC50 is commonly meant the concentration giving half of the maximal activity seen.

Records with an inconclusive call do not appear. The source made the active and inactive calls. Rule for the calls, unless noted: active = hit-call score of the fitted dose curve at least 0.9, where 1 is the maximum; inconclusive = response in the unintended direction; inactive = score below 0.9.

Chain of AR (gene 367) (P10275 whole entry, looked up): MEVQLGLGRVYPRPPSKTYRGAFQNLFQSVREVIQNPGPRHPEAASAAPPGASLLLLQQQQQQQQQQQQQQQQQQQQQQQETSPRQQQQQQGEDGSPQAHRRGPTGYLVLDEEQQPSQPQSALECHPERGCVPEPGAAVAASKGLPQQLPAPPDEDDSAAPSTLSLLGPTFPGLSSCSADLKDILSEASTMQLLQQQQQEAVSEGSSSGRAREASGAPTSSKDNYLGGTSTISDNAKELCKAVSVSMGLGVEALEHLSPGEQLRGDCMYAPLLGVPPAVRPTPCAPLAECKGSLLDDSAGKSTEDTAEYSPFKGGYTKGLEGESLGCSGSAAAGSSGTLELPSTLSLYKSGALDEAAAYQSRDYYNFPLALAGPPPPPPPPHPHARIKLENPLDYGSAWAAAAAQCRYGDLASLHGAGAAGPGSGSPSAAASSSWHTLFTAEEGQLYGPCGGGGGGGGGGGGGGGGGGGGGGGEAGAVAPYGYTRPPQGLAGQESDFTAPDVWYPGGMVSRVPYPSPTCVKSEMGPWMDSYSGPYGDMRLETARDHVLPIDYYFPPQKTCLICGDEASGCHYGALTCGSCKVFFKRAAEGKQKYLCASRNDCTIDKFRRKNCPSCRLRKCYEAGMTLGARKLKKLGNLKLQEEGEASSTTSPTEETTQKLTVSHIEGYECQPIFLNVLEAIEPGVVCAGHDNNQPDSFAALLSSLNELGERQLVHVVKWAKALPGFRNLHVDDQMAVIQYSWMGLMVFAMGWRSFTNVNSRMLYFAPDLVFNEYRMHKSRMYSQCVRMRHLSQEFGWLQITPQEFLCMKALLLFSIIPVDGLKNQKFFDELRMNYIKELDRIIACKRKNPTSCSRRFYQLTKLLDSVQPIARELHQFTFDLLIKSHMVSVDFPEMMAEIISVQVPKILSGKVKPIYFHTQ
Chain of Cellular tumor antigen p53 (Homo sapiens) (P04637 whole entry, looked up): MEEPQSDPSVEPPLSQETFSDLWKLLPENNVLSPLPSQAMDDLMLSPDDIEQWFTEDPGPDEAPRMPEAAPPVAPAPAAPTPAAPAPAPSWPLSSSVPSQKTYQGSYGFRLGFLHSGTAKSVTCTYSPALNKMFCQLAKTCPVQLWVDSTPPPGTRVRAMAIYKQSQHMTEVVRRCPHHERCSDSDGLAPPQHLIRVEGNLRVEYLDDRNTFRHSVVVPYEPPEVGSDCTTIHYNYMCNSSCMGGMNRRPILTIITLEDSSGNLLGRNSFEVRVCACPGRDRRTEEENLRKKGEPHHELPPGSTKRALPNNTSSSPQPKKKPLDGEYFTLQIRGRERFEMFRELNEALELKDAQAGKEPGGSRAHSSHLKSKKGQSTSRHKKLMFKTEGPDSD

Regarding `CCCCOC(=O)[C@H](C)O`, the outcome in assay [1] and in assay [2] was inactive.

In the case of `CCCCCCCCCc1ccc(OCCO)cc1`, the AC50 is 38.5 µM (active) in assay [3], 79.6 µM (active) in assay [4], 9.26 µM (active) in assay [7] and 35.2 µM (active) in assay [2]. Moreover, the molecule was called inactive in assay [5] and in assay [6].

Turning to `C=CCOC(=O)CC(C)C`, the outcome in assay [1] and in assay [2] was inactive.

In the case of `CCCCCCCCCCCCC[N+](C)(C)Cc1ccccc1`, the AC50 in assay [3] was 25.5 µM (active); in assay [4], 9.42 µM (active); in assay [7] it was 2.99 µM (active); in assay [2], 7.37 µM (active). Further, the call in assay [5] and in assay [6] was inactive.

For `O=C(c1ccccc1)c1ccc(Cl)cc1`, in assay [5], the molecule was classed as inactive. In assay [2], the concentration at half-maximal activity (AC50) was 28.4 µM (active).

For `Nc1cccnc1N`, in assay [5], the outcome was inactive. Moreover, the AC50 in assay [2] is 83.2 µM (active).

As for `CCN(CC)c1ccc(N=Nc2ccccc2)cc1`, the call in assay [5] was inactive.

Turning to `CCN(CC)c1ccc(C=O)cc1`, the molecule was called inactive in assay [5].

With `CC(C)CCCC(C)CCO` (stereo not drawn), the outcome in assay [1] and in assay [2] was inactive.

In the case of `OCC1CCCO1` (stereo not drawn), the result in assay [1] was inactive. Further, the AC50 in the assay with AR (gene 367) is 0.585 µM (active).

On to `CC(C)(C)c1cc(Cc2cc(C(C)(C)C)c(O)c(C(C)(C)C)c2)cc(C(C)(C)C)c1O`, for which the half-maximal activity concentration (AC50) in assay [3] is 12.1 µM (active). The call in assay [6] and in assay [7] was inactive.

In the case of `CCCCCCCCCCCCCC[P+](CCCC)(CCCC)CCCC`, the AC50 was 47.9 µM (active) in assay [3]; 4.44 µM (active) in assay [4]; 83 µM (active) in assay [6]; 0.0138 µM (active) in assay [7]; 1.73 µM (active) in assay [2]. The result in the assay with AR (gene 367) was inactive.

For the molecule `O=c1[nH]cccc1O`, the concentration at half-maximal activity (AC50) in assay [3] was 0.115 µM (active); in assay [2], 25.7 µM (active). Besides, the result in assay [4], in assay [5] and in assay [6] was inactive.

Regarding `O=c1cccc[nH]1`, the molecule was classed as inactive in assay [3], in assay [4] and in assay [6].

With `CN(N=O)C(=O)N[C@@H]1[C@@H](O)[C@H](O)[C@@H](CO)O[C@@H]1O`, the result in assay [1] and in assay [2] was inactive.

With `O=C1c2ccccc2C(=O)c2c(Cl)cccc21`, the result in assay [5] and in assay [2] was inactive.

Consider `N#Cc1ccccc1O`, for which the molecule was classed as inactive in assay [5] and in assay [7].

As for `CSc1ccc(O)cc1C`, the molecule was classed as inactive in assay [5]. In assay [2], the AC50 is 16.2 µM (active).

As to `CCOC(=O)CCC(C)=O`, the outcome in assay [1] and in assay [2] was inactive.

Take `CCn1c2ccccc2c2ccccc21`: the result in assay [5] was inactive. Also, the AC50 in assay [2] is 66.3 µM (active).

Turning to `CCC(C)CO` (stereo not drawn), the outcome in assay [1] was inactive. In addition, in assay [2], the concentration at half-maximal activity (AC50) was 74.7 µM (active).

For `O=S(=O)(O)c1ccc(Cl)cc1`, the outcome in assay [1] and in assay [2] was inactive.

In the case of `Cc1cccc(C)n1`, the result in assay [5] and in assay [2] was inactive.

In the case of `F[Si-2](F)(F)(F)(F)F`, the outcome (in assay [1]; with AR (gene 367)) was inactive.

These data come from PubChem BioAssay (EPA / NIEHS).
